{
  "source": "PubChem BioAssay (Tox21)",
  "note": "Calls of active or inactive are those of the source. Calls come from the whole dose curve; as a rule, active = well fitted curve in the direction sought with a large enough effect in the repeat runs; inconclusive = weak or mixed curves; inactive = flat fitted curve, though single readings scatter.",
  "data": [
    {"test": "qHTS assay to test for compound auto fluorescence at 590 nm (red) in HepG2 cell free culture (AID 720684)", "settings": "cell-free medium autofluorescence, red 540/590 nm; series mostly up to 91.3 µM", "description": "U.S. Tox21 Program National Center for Advancing Translational Sciences [NCATS] NIH Chemical Genomics Center [NCGC] U.S. Environmental Protection Agency [EPA] National Institutes of Environmental Health Sciences [NIEHS] National Toxicology Program [NTP] U.S. Food and Drug Administration [FDA] Tox21 Assay Overview: Compound auto fluorescence often interferes with screening of the compound library against various biological targets and signaling pathways. Some of these compounds may have fluorophoric properties. Such properties may interfere with the assay outputs resulting in false positives and/or negatives. To decrease such complications and ensure the compound activities are relevant in terms of biological response, the Tox21 10K compound library was screened for auto fluorescence. From the fluorophores used as reporter signals in our screening assays, the auto fluorescence equivalencies of compounds against three fluorophores have been evaluated: Triamterene, Fluorescein and Rose Bengal sodium for blue, green and red fluorescence, respectively. The fluorescence intensities were measured using Excitation/Emission wavelengths at 405/460nm, 485/535nm and 540/590nm for blue, green and red labels, respectively. This assay includes the red fluorescence data.\nTox21 Assay Protocol Summary: 5 uL of culture medium (MEM containing 10% FBS) per well was dispensed into black wall/clear bottom 1536-well plates using a Multidrop Combi Dispenser (ThermoFisher Scientific, Waltham, MA). After 23 nL compound or DMSO vehicle was transferred into assay plate by a pintool work station (Kalypsys, San Diego, CA), fluorescence intensities in the assay plates were measured by an Envision (PerkinElmer, Shelton, CT) plate reader using three labels for measuring blue, green and red fluorescence at […] 460, 535 and 590nm respectively.", "values": [
      {"smiles": "CC(C)(c1ccccc1)c1ccc(O)cc1", "outcome": "inactive"},
      {"smiles": "COC(=O)Nc1nc2ccccc2[nH]1", "outcome": "inactive"},
      {"smiles": "COc1ccc(C=O)cc1OC", "outcome": "inactive"},
      {"smiles": "CCC/C=N/O", "outcome": "inactive"},
      {"smiles": "CCOP(=S)(OCC)OP(=S)(OCC)OCC", "outcome": "inactive"},
      {"smiles": "CC1CC(=O)O1", "note": "(stereo not given)", "outcome": "inactive"},
      {"smiles": "CCC(=O)Nc1ccc(Cl)c(Cl)c1", "outcome": "inactive"},
      {"smiles": "CC(C)CON=O", "outcome": "inactive"},
      {"smiles": "NN=C(N)N", "outcome": "inactive"},
      {"smiles": "CC(C)=CC1C(C(=O)OCN2C(=O)C3=C(CCCC3)C2=O)C1(C)C", "note": "(stereo not given)", "outcome": "inactive"},
      {"smiles": "COP(=O)(NC(C)=O)SC", "note": "(stereo not given)", "outcome": "inactive"},
      {"smiles": "CC1(C)Cc2cccc(O)c2O1", "outcome": "inactive"},
      {"smiles": "O=C1CCCO1", "outcome": "inactive"},
      {"smiles": "CCOP(=O)(O)OCC", "note": "(tested in a mixture with another compound)", "outcome": "inactive"},
      {"smiles": "Nc1ncn[nH]1", "outcome": "inactive"},
      {"smiles": "C=C(C)C#N", "outcome": "inactive"},
      {"smiles": "CCCCSP(=O)(SCCCC)SCCCC", "outcome": "inactive"},
      {"smiles": "O=[N+]([O-])c1ccc(Nc2ccccc2)cc1", "outcome": "inactive"},
      {"smiles": "CCCCCCCCCc1ccc(O)cc1", "outcome": "inactive"},
      {"smiles": "Clc1cccc(C(Cl)(Cl)Cl)n1", "outcome": "inactive"},
      {"smiles": "O=NN1CCOCC1", "outcome": "inactive"},
      {"smiles": "CC1(C)C(C(=O)OC(C#N)c2cccc(Oc3ccccc3)c2)C1(C)C", "note": "(stereo not given)", "outcome": "inactive"},
      {"smiles": "Cc1ccc(N=CN(C)C=Nc2ccc(C)cc2C)c(C)c1", "outcome": "inactive"},
      {"smiles": "[Cl-].[Cl-].[Cl-].[Fe+3]", "outcome": "inactive"},
      {"smiles": "CCCCCCCCCCCCCl", "outcome": "inactive"},
      {"smiles": "N#Cc1c(Cl)c(Cl)c(Cl)c(C#N)c1Cl", "outcome": "inactive"},
      {"smiles": "O=[N+]([O-])c1ccc(Cl)c([N+](=O)[O-])c1", "outcome": "inactive"},
      {"smiles": "O=C(O)c1nn(Cc2ccc(Cl)cc2Cl)c2ccccc12", "outcome": "inactive"},
      {"smiles": "Oc1ccc(Cl)cc1Cl", "outcome": "inactive"},
      {"smiles": "Cn1c(-c2ccccc2)cc(-c2ccccc2)[n+]1C", "outcome": "inactive"},
      {"smiles": "CC(C)COC(=O)c1ccccc1C(=O)OCC(C)C", "outcome": "inactive"},
      {"smiles": "CN(C)c1ccccc1", "outcome": "inactive"},
      {"smiles": "CCC[CH2][Sn]([Cl])([Cl])[CH2]CCC", "outcome": "inactive"},
      {"smiles": "CCN(CC)C(=O)C(C)Oc1cccc2ccccc12", "note": "(stereo not given)", "outcome": "inactive"},
      {"smiles": "ClC(Cl)(Cl)c1ccccc1", "outcome": "inactive"},
      {"smiles": "O=C(O)CF", "outcome": "inactive"},
      {"smiles": "OC(c1ccc(Cl)cc1)(c1cncnc1)c1ccccc1Cl", "note": "(stereo not given)", "outcome": "inactive"},
      {"smiles": "C[C@]12CC[C@H]3[C@@H](CCC4=CC(=O)CC[C@@H]43)[C@@H]1CC[C@@H]2O", "outcome": "inactive"},
      {"smiles": "[CH3][Sn]([Cl])([Cl])[Cl]", "outcome": "inactive"},
      {"smiles": "O=[N+]([O-])/N=C1\\NCCN1Cc1ccc(Cl)nc1", "outcome": "inactive"}
    ]}
  ]
}
